Results as given in PubChem BioAssay (Tox21).
Inconclusive results are not listed. Unmarked numbers belong to inactive results. The call rests on the fitted dose curve; in most records, active means well fitted cell-killing curve with a large enough effect in the repeat runs; inconclusive means weak or mixed curves, or effect the other way; inactive means no such curve, though single readings can be large or run the other way.

assay: qHTS assay to identify small molecule agonists of the RXR signaling pathway - cell viability counter screen (AID 1159529); conditions: RXR-alpha-bla HEK293T viability, CellTiter-Glo, 16 h; series mostly up to 76.8 µM; activity change, negative = cytotoxicity: at the top concentration;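 further: HEK 293T cells carrying an RXR-alpha UAS beta-lactamase reporter; nearly all actives have a fitted effect of over 50% in size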
Procedure, shortened: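 Viability read-out for the RXR-alpha agonist qHTS: luminescent CellTiter-Glo signal after 30 min at RT. HEK 293T bla reporter cells, 2% charcoal-stripped FBS, 16 hr compound incubation; tetraoctyl ammonium bromide as cytotoxic control.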
On the % scale 0 is the no-effect control and ±100 the full control effect.

| SMILES | activity change, negative = cytotoxicity |
| --- | --- |
| CC1CCc2nccnc21 (stereo not drawn) | 19% |
| CNC1CCCN(c2c(F)cc3c(=O)c(C(=O)O)cn(C4CC4)c3c2OC)C1 (stereo not drawn) | 2.26% [at 35.3 µM] |
| O=NN(CCCl)C(=O)NCCCl | -10.4% [at 35.3 µM] |
| CC[C@H]1OC(=O)[C@H](C)[C@@H](O[C@H]2C[C@@](C)(OC)[C@@H](O)[C@H](C)O2)[C@H](C)[C@@H](O[C@@H]2O[C@H](C)C[C@H](N(C)C)[C@H]2O)[C@](C)(O)C[C@@H](C)/C(=N\OCOCCOC)[C@H](C)[C@@H](O)[C@]1(C)O | 2.82% [at 35.3 µM] |
| CCCCOC(=O)CCCCC(=O)OCCCC | -4.05% |
| CCc1ccc(C)cc1 | -0.0965% |
| CC(=O)OCC1=C(C(=O)O)N2C(=O)[C@@H](NC(=O)CSc3ccncc3)[C@H]2SC1 | -1.03% [at 35.3 µM] |
| COC(CC(C)CCCC(C)(C)O)OC (stereo not drawn) | 4.67% |
| O=C(O)/C=C/c1ccc(O)c(O)c1 | -8.63% |
| O=C1NC(=O)c2cccc3cccc1c23 | 1.11% |
| O=[N+]([O-])c1ccc2ncccc2c1 | -5.41% |
| Cc1cn([C@H]2C[C@H](F)[C@@H](CO)O2)c(=O)[nH]c1=O | 2.66% [at 35.3 µM] |
| CCCCCCOC(=O)CCCCC | -11.4% |
| CCC(C)(C)C(=O)O | 1.5% |
| CC1=CC[C@@H]2C[C@H]1C2(C)C | -11.8% [at 15.8 µM] |
| CCC1CCC(CCC(=O)O)C1 (stereo not drawn) | -17.8% |
| Nc1c(Cl)cc(Cl)cc1[N+](=O)[O-] | 2.99% |
| CC(CCc1ccc(O)cc1)NCCc1ccc(O)c(O)c1 (stereo not drawn) | 5.51% [at 35.3 µM] |
| c1ccc(CCCc2ccncc2)cc1 | -0.267% |

| SMILES | activity change, negative = cytotoxicity |
| --- | --- |
| COc1ccc(-n2nc(C(F)F)cc2-c2ccc(S(C)=O)cc2)cc1 (stereo not drawn) | 0.207% |
| O=C(NS(=O)(=O)/C=C/c1ccccc1)c1ccc(F)cc1Cl | -18% |
| CC(=O)OCC(=O)[C@@]1(OC(C)=O)[C@@H](C)C[C@H]2[C@@H]3C[C@H](F)C4=CC(=O)C=C[C@]4(C)[C@@]3(F)[C@@H](O)C[C@@]21C | -14.2% [at 35.3 µM] |
| O=C1c2ccccc2C(=O)c2c(O)ccc(O)c21 | -4.36% |
| CCOC(=O)C(C)O (stereo not drawn) | 1.14% |
| CC(C)(C)C(O)/C=C/c1ccc2c(c1)OCO2 (stereo not drawn) | 1.66% [at 35.3 µM] |
| C=C(C)c1ccccc1 | 11.9% |
| CCOc1ncc(F)c(=O)[nH]1 | 1.32% [at 35.3 µM] |
| CCCC(=O)OC(=O)CCC | -0.483% |
| O=C(O)CCC(=O)c1ccc(-c2ccccc2)cc1 | -5.93% [at 35.3 µM] |
| COc1cc(NC(C)CCCN)c2ncccc2c1 (stereo not drawn) | -24.5% [at 35.3 µM] |
| CCCCCCCCCCCCCCCC(=O)OCC | -4.12% |
| CCCCCCC(O)CCCCCCCCCCC(=O)OC (stereo not drawn) | 3.82% |
| CC(=O)OCC(C)C | -1.92% |
| Cc1ccc2c(c1)CCCN2 | -14.2% |
| CCO[Si](C)(CCCOCC1CO1)OCC (stereo not drawn) | -13.3% |
| CCN(CC)CCNC(=O)c1cc(Cl)c(N)cc1OC | 12.4% [at 35.3 µM] |
| CC1CCCC(=O)C1=O (stereo not drawn) | -2.3% |
| CC(C)C(=O)OCCOc1ccccc1 | 3.12% |
